High-throughput results from PubChem.
The list is not random: actives were taken first. Their share in the collection is about 8.3%.
Lassa entry inh: qHTS for Inhibitors of binding or entry into cells for Lassa Virus. Potency, µM (doses to about 37.9 µM), for the others: top-dose activity change, negative = inhibition, hits mostly inhibitors. actives 1.2% (n = 300,000). Lassa virus pseudotype entry inhibition, cell reporter; calls by dose curve; tested in HEK293 cells; also: potency is read from the fitted curve at half-maximal effect; nearly all actives have a fitted effect of over 50% in size
HCMV inh: qHTS Assay for inhibitors of the human cytomegalovirus (HCMV). HFF cells, HCMV-luciferase reporter, 72 h; hits give low values. activity change, negative = inhibition, % at 57.5 µM. actives 4.5% (n = 410,000); in the data active = activity change below about -60%; inconclusive = no clear call, values can overlap the other calls; inactive = above about -39%
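Human foreskin fibroblasts infected with luciferase-reporter HCMV at MOI 1 PFU/cell, compounds at two doses. Luciferase measured 72 h post infection; normalized to buffer-only basal and Salinomycin (10uM) controls.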
FMDV antiviral: High Throughput Screening for Foot and Mouth Disease Virus Antivirals; FMDV antiviral cell-based qHTS; Potency, µM (highest dose often 57.9 µM), inactives show at the highest dose activity change, negative = inhibition, hits mostly inhibitors; actives 1.2% (n = 410,000); AID 1159524, 2015; calls by dose curve; tested in HEK293T cells; also: read-out not given here; potency is read from the fitted curve at half-maximal effect; nearly all actives have a fitted effect of over 45% in size
HCV inhibitor: qHTS Assay for Inhibitors of Hepatitis C Virus (HCV) | Potency, µM (top dose mostly 41.8 µM), for the others: at the highest dose activity change, negative = inhibition, hits mostly inhibitors | actives 3.4% (n = 340,000) | AID 651820, 2012 | Huh7.5.1 HCVcc-Cre infection, luciferase reporter, 44 h; also: potency is read from the fitted curve at half-maximal effect
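Whole-lifecycle infectious HCVcc-Cre system; cells 1,000/well, compound then virus (~0.5 moi) added 4 h after plating, 44 h culture. Luciferase read 15 sec following 15 min substrate incubation, room temp.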
MARV entry inh: qHTS for inhibitors of binding or entry into cells for Marburg Virus; Potency, µM (titrated, usually from 37.8 µM), for the others: at the top dose activity change, negative = inhibition, usual class: inhibitors; Marburg virus pseudotyped entry inhibition, cell reporter; actives 1.8% (n = 300,000); calls by dose curve; tested in HEK293 cells; also: potency is read from the fitted curve at half-maximal effect
FBPA Giardia inh: qHTS Assay for Inhibitors of Fructose-1,6-bisphosphate Aldolase from Giardia Lamblia; purified Giardia FBPA; Potency, µM (titrated, usually from 59.6 µM), for inactives: at the top dose activity, negative = inhibition, hits mostly inhibitors; actives 0.71% (n = 290,000); A8B2U2; also: potency is read from the fitted curve at half-maximal effect; nearly all actives have a fitted effect of over 55% in size
Target sequence (A8B2U2 whole entry, looked up): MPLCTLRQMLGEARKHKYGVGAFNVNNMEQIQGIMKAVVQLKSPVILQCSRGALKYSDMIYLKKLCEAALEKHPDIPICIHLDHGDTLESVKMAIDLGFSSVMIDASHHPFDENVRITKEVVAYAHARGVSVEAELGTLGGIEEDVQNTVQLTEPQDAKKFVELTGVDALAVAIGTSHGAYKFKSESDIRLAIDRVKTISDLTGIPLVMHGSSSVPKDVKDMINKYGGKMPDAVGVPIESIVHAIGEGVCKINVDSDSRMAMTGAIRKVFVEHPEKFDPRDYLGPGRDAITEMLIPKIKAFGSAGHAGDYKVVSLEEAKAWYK
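Giardia FBPA (40 nM reagent) was preincubated 10 min at RT with compound (up to 57.5 uM final), then substrate plus GAPDH/TPI/NAD/arsenate coupling system with diaphorase/resazurin was added; resorufin fluorescence (525/598 nm) was read after 20 min.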
Active calls of the source: *; ? = inconclusive; nt = not tested or not shown; [ ] = dose if it differs, or a comment. Unless noted, calls follow the shape of the dose curve; as a rule, active = well fitted curve in the direction sought with a large enough effect; inconclusive = small, poorly fitted or top-dose-only effect, or another doubt; inactive = no such curve, though single readings can be large; an effect the other way counts as inactive or inconclusive. % is scaled to controls: 0 for no effect and ±100 for the full control effect.

SMILES	Lassa entry inh	HCMV inh	FMDV antiviral	HCV inhibitor	MARV entry inh	FBPA Giardia inh
O=C(Cn1c(-c2ccccc2)c[n+]2ccsc12)c1ccccc1	nt	-62*	50%	-1%	nt	3%
CCc1c(C)[nH]c2ccc(OC)cc2c1=S	17%	-71*	-4%	-14%	-17%[46.1 µM]	?
COc1cc(OC)c(OC)cc1CN1CCN(Cc2ccc(C(F)(F)F)cc2)CC1	nt	15	?	11µM*	nt	?
COc1ccc(NC(=O)c2ccco2)cc1NC(=O)COc1ccc(C)cc1C	0%[46.1 µM]	-66*	?	nt	-1%[46.1 µM]	nt
COc1ccc2c(c1)-c1nc(/N=C/c3ccc(O)cc3)sc1CC2	?	?	10%	?	3%	?
O=[N+]([O-])c1ccc(Cl)c(C[n+]2cccc3ccccc32)c1	nt	1	-13%	-29%	nt	-3%
Cc1onc(-c2c(F)cccc2Cl)c1-c1ncc(-c2ccc(Cl)cc2)o1	nt	-76*	nt	nt	nt	nt
CCOC(=O)c1cnc2ccc(OCC)cc2c1NCc1ccccc1OC	8.9µM*	-70*	18µM*	7.1µM*	?	-27%
Cc1c(Cl)cccc1NC(=O)Cn1cc(C(=O)C2CCCCC2)c2ccccc21	?	-70*	?	nt	?	nt
CC(C)(C)OC(=O)C[C@@H]1C/C=C\C[C@@H](CC(=O)N(CCO)Cc2ccccc2)C(=O)N2CCC[C@H]2COC1=O	nt	3	-22%	-2%	nt	nt
O=C(NC(c1ccccc1)c1c(O)ccc2ccccc12)c1ccccc1Cl (centres undefined)	?	17	?	14µM*	-28%	0%
Oc1ccc(Nc2nc(-c3ccccc3)nc3ccccc23)cc1	?	nt	?	10µM*	?	0%
Cc1ccc(Oc2nc3c(c(=O)n(Cc4ccccc4F)c(=O)n3C)n2C)cc1	-9%	-15	20µM*	-11%	?	-3%
CC(C)(C)c1ccc(NC(=O)c2cc(C3CCCN(S(=O)(=O)c4cccc5cccnc45)C3)on2)cc1 (centres undefined)	nt	-86*	?	nt	nt	nt
COc1ccc(N2CCN(C(=O)c3ccc(CNS(=O)(=O)c4cccc(OC)c4)cc3)CC2)cc1	?	-38	-26%	3.5µM*	-19%[46.1 µM]	nt
CNC(=O)CN1C(=O)c2cccc3cccc1c23	5%	-13	-23%	-1%	-13%	-6%
CCOc1ccc(-n2nc3ccc(N)cc3n2)cc1	nt	-93*	?	-26%	nt	2%
O=C1CC(Sc2nnnn2-c2ccccc2)C(=O)N1c1cccc(Cl)c1 (centres undefined)	?	-62*	-7%	?	?	-26%
Cc1ccc(CNC(=O)CN2C(=O)COc3ccccc32)cc1	4%[46.1 µM]	-13	35%	nt	nt	nt
O=C1CN(C(=O)c2ccc(S(=O)(=O)N3CCCCC3)cc2)C(c2ccc(F)cc2)c2cc(F)ccc2N1 (centres undefined)	-9%[46.1 µM]	0	-2%	nt	?	nt
Cc1nnc(C)n1/N=C\c1cc(Br)cc(Br)c1O	nt	nt	nt	nt	-10%	nt
Cc1cc(C)n(-c2nc(N(C)C)nc(N(C)C)n2)n1	1%	-5	-3%	-30%	-11%	-1%
Cc1nn(Cc2c(F)c(F)c(F)c(F)c2F)c(C)c1NC(=O)c1ccc(COc2ccc(Cl)cc2Cl)o1	?	-81*	-10%	7.1µM*	?	2%
O/C(=C\c1nc2ccccc2nc1/C=C(\O)c1ccccc1)c1ccccc1	6%	nt	?	20%	2%	3.2µM*
COc1ccccc1NC(=O)C1CCC(CNS(=O)(=O)c2ccc3c(c2)CC(C)N3C(C)=O)CC1 (centres undefined)	?	-31	32µM*	nt	nt	nt
SMILES	Lassa entry inh	HCMV inh	FMDV antiviral	HCV inhibitor	MARV entry inh	FBPA Giardia inh
CN(C)c1cc[n+](CC(=O)Nc2ccc(Cl)c([N+](=O)[O-])c2)cc1	-10%[46.1 µM]	-96*	-5%	8%	?	8%
CC(C)CC(c1nnnn1CC1CCCO1)N1CCN(c2cccc(Cl)c2)CC1 (centres undefined)	?	15	-16%	7%	-22%	1%
CCCCOC(=O)c1ccc(Nc2ncnc3[nH]ncc23)cc1	-13%[46.1 µM]	-11	-3%	nt	nt	nt
CSc1nc(N)nc(SCC(=O)c2ccc(C)cc2)c1C#N	?	19	-15%	?	3%	1%[12.9 µM]
CCOC(=O)c1cccc(N2C(N)=NC(N)=NC2(C)C)c1	16%	?	-15%	-6%	12%	1%
COCCn1c(N2CCN(c3ccc(OC)cc3)CC2)nc2c1c(=O)n(C)c(=O)n2C	?	-10	-1%	4%	-5%	2%
Oc1ccccc1C1=NN(c2ccccc2)C(c2ccc(F)cc2)C1 (centres undefined)	-23%[46.1 µM]	-74*	-30%	-18%	-10%[46.1 µM]	-13%
COC(=O)c1sc(NC(=O)c2ccncc2)nc1C	?	19	26%	22%	?	-7%
O=C1N=C2CCCCC2=C1c1sc(N[S+](=O)([O-])C2CCCCC2)nc1O	nt	nt	nt	nt	16%[46.1 µM]	nt
CSCC[C@H](N)C(=O)N[C@@H](C)C(=O)NCC(=O)N[C@@H](CCCN=C(N)N)C(=O)N[C@@H](CO)C(=O)NCC(=O)N[C@@H](CC(=O)O)C(=O)N[C@@H](CO)C(=O)N[C@@H](CC(=O)O)C(=O)N[C@@H](CCC(=O)O)C(=O)N[C@@H](CC(=O)O)C(=O)N[C@@H](CC(C)C)C(=O)N[C@@H](CC(C)C)C(=O)N[C@@H](CCCCN)C(=O)N[C@@H](C)C(=O)N[C@H](C(=O)O)C(C)C	nt	nt	nt	nt	nt	0%
O=C(CCl)Nc1ccccc1Sc1ccc(Cl)cc1	?	-103*	32µM*	?	23µM*	?
COC(=O)CN1C(=O)CSc2ncccc21	1%	-9	-16%	-5%	1%	-2%
COc1ccc(-c2nnc(NC(=O)c3ccc(S(=O)(=O)N4COCC4(C)C)cc3)o2)cc1	?	-62*	-23%	?	?	23%
COc1ccc(OCc2cccc(C(=O)NN)c2)cc1	?	105	8.9µM*	10%	4.1µM*	-10%
O=C(Nc1ccccn1)NC1CCS(=O)(=O)C1 (centres undefined)	?	-103*	-19%	-1%	-16%	0%
C#CCCCO/N=C1/[C@H]2O[C@@H]2[C@@H](O)[C@H]2[C@H]1CCn1c(=O)n([C@@H](CC)c3ccccc3)c(=O)n12	nt	nt	nt	nt	nt	1%[12.9 µM]
COC(=O)[C@@]1(Cc2ccc(OC)cc2)[C@H]2c3cc(C(=O)N4CCCC4)n(CCF)c3C[C@H]2CN1C(=O)c1ccccc1	nt	nt	nt	nt	nt	-6%
C=CCOC(=O)C1=C(C)OC(N)=C(C#N)[C@H]1c1ccoc1	nt	nt	nt	nt	6%	nt
COc1cccc(C2C3=C(N=c4s/c(=C\c5ccc(O)cc5)c(=O)n42)c2ccccc2CC3)c1OC (centres undefined)	11%	-4	-19%	-9%	20%	1%
